Compound activity (PubChem BioAssay)
GalR3 antagonist = human GalR3 antagonism; HEK293 GalR3-CNG cAMP membrane potential fluorescence; galR3 body fused to GalR1 C-terminus; AID 651719; inhibition, % at 3 µM; O60755; 360,000 tested, 0.44% active;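 active = inhibition above the screen-wide average plus 3 SD, cut at about 13% in these data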;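 also: forskolin and galanin both at EC90 stimulate the cells; cAMP rise reported by CNG channel membrane potential dye signal; 0% = forskolin plus galanin with DMSO and 100% = forskolin alone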
Target sequence (O60755 1-299 limits assumed): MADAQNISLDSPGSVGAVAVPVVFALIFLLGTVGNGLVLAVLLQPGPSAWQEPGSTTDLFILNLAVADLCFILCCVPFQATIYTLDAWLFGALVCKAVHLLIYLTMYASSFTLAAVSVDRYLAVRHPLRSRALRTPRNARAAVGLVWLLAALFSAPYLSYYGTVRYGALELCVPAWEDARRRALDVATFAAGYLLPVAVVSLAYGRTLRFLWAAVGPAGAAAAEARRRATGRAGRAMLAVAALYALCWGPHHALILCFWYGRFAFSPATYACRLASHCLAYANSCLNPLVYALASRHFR
SRC1 inh = inhibitors of human steroid receptor coactivator 1 (SRC1) | inhibition, % at 3.6 µM | HEK293 GAL4-SRC1 luciferase reporter, luminescence | AID 588354 | 360,000 tested, 0.12% active | Q15788;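 active = inhibition above the campaign mean plus 3 SD, with each screening campaign given its own cutoff, cut at about 60% in these data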;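 also: 0% = DMSO treated cells and 100% = gossypol at 36 µM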
NCOA3 inh = inhibits human SRC3 coactivator; inhibition, % at 3.6 µM; 360,000 tested, 0.17% active; AID 588352; HEK293 GAL4-SRC3 luciferase reporter, luminescence;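 active = inhibition above a per-campaign cutoff, the mean of all compounds plus 3 SD, cut at about 60% in these data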;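 also: 0% = DMSO-treated cells and 100% = gossypol-treated cells at 36 µM; higher means less SRC3-driven luciferase light from the GAL4 reporter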
NR2F2 inh = inhibitors of human COUP-TFII (NR2F2). P24468. HEK293T NGFI-A luciferase reporter, luminescence. inhibition, % at 8.6 µM. 370,000 tested, 0.7% active. AID 686940;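 active = inhibition above a per-plate cutoff, mean inhibition of test wells between control levels plus 3 SD, cut at about 38% in these data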;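 also: cells cotransfected with COUP-TFII expression vector driving the NGFI-A reporter; 0% = median of COUP-TF2 test wells and 100% = reporter-only cells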
NR5A2 inv ag = suppresses constitutive activity of human LRH-1; inhibition, % at 3.6 µM; 360,000 tested, 0.13% active; HEK293T StAR-luciferase reporter, LRH-1 transfected, 24 h;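 active = inhibition above the mean inhibition of all tested compounds plus 3 SD, cut at about 73% in these data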;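 also: 0% = DMSO wells and 100% = reporter-only cells lacking LRH-1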
SRC2 inh = human SRC2 (NCOA2) inhibition. HEK293 GAL4-SRC2 luciferase reporter, luminescence. 370,000 tested, 0.17% active. Q15596. inhibition, % at 9 µM. AID 651957;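 active = inhibition above the mean inhibition of all tested compounds plus 3 SD, set per campaign, cut at about 52% in these data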;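 also: 0% = DMSO treated cells and 100% = cells given Gossypol at 36 µM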
The depositor's hits bear a star. Hits are enriched below; roughly 1.1% of the tested compounds scored in any of these assays.

For Cc1[nH]nc2ccc(-c3cncc(OC[C@@H](N)Cc4c[nH]c5ccccc45)c3)cc12 the results were SRC1 inh 94*, NCOA3 inh 94* and NR5A2 inv ag 99*.
For CCCCn1c(NS(=O)(=O)c2ccc(C)cc2)c(C(=O)OCC)c2nc3ccccc3nc21 the results were GalR3 antagonist 2, SRC1 inh 5, NCOA3 inh 12, NR2F2 inh 31, NR5A2 inv ag 2 and SRC2 inh 4.
COc1ccc2c(c1)[nH]c1c(C)nccc12 was read as GalR3 antagonist -4, SRC1 inh 71*, NCOA3 inh 73*, NR2F2 inh 31, NR5A2 inv ag 38 and SRC2 inh 48.
For COC1=C(C)C(=O)C2=C(C1=O)C(CO)N1C(C#N)C3CC4C(C1C2N1CCOC41)N3C (stereo not drawn) the results were GalR3 antagonist -4, SRC1 inh 76*, NCOA3 inh 83*, NR2F2 inh 1, NR5A2 inv ag 63 and SRC2 inh 56*.
O=Cc1cn(Cc2cccc([N+](=O)[O-])c2)c2ccccc12 was read as GalR3 antagonist -2, SRC1 inh 41, NCOA3 inh 30, NR2F2 inh 14, NR5A2 inv ag 81* and SRC2 inh 32.
Screening Cc1[nH]c2ccc(OC(F)(F)F)cc2c1CCNCc1cccc([N+](=O)[O-])c1 returned GalR3 antagonist -13, SRC1 inh -17, NCOA3 inh 3, NR2F2 inh 12, NR5A2 inv ag 2 and SRC2 inh 6.
For CCN1/C(=C\C=C\C2=[N+](CC)c3ccccc3C2(C)C)C(C)(C)c2ccccc21 the results were SRC1 inh 75*, NCOA3 inh 81* and NR5A2 inv ag 91*.
For CN=C1CN=C(c2ccc[nH]2)c2cc(Cl)ccc2N1 the results were NR2F2 inh -8.
`Cc1cc(C)n(-c2ccc(NN=C(C#N)C#N)cc2)n1` gave GalR3 antagonist 0, SRC1 inh 17, NCOA3 inh 39, NR2F2 inh -6, NR5A2 inv ag 11 and SRC2 inh 17.
For CC(=O)OC(C)(C)/C=C/C(=O)C(C)(O)C1C(O)CC2(C)C3CC=C4C(CC(O)C(=O)C4(C)C)C3(C)C(=O)CC12C (stereo not drawn) the results were GalR3 antagonist -5, SRC1 inh -3, NCOA3 inh 16, NR2F2 inh -5, NR5A2 inv ag 47 and SRC2 inh 62*.
For CCCOc1ccc(C(=O)NC(=S)N2C[C@H]3C[C@H](C2)c2cccc(=O)n2C3)cc1 the results were GalR3 antagonist 1, SRC1 inh 8, NCOA3 inh -13, NR2F2 inh -10, NR5A2 inv ag 16 and SRC2 inh 13.
C#CCCC[C@@H]1OC(=O)CNC(=O)C([C@@H](C)CC)NC(=O)[C@@H]2CCCN2C(=O)C([C@@H](C)CC)OC(=O)[C@H](Cc2ccccc2)N(C)C(=O)[C@H](C(C)C)NC(=O)C1(C)C (stereo partly drawn) was read as GalR3 antagonist -5, SRC1 inh 8, NCOA3 inh -45, NR2F2 inh 10, NR5A2 inv ag 0 and SRC2 inh 3.
Screening Cc1cccc(C)c1-n1nnnc1C(CCc1ccccc1)N1CCC(n2c(=O)[nH]c3ccccc32)CC1 (stereo not drawn) returned GalR3 antagonist 1, SRC1 inh 32, NCOA3 inh 84*, NR2F2 inh -22, NR5A2 inv ag -9 and SRC2 inh -5.
Screening COC(=O)C1C(OC(=O)c2ccccc2)CC2CCC1[N+]2(C)C (stereo not drawn) returned GalR3 antagonist -1, NR2F2 inh 11 and SRC2 inh 0.
Screening c1ccc2c(c1)[IH]c1ccccc1-2 returned GalR3 antagonist 86*, SRC1 inh 19, NCOA3 inh 19, NR2F2 inh 59*, NR5A2 inv ag 67 and SRC2 inh -97.
N#CC(CCN1CCOCC1)(c1ccccc1)c1ccccc1 was read as GalR3 antagonist -2, SRC1 inh 7, NCOA3 inh 10, NR2F2 inh 4, NR5A2 inv ag -3 and SRC2 inh -3.
`CCC1(OC(=O)CN)C(=O)OCc2c1cc1n(c2=O)Cc2cc3ccccc3nc2-1` (stereo not drawn) gave SRC1 inh 27, NCOA3 inh 69* and NR5A2 inv ag 87*.
Screening O=C1CN=C(c2ccc[nH]2)c2cc(Cl)ccc2N1 returned GalR3 antagonist -8, SRC1 inh 53, NCOA3 inh 51, NR2F2 inh 3, NR5A2 inv ag 40 and SRC2 inh 53*.
For CC1=CC2OC3CC4OC(=O)C=CC=CC(=O)OCCC(C)C(O)C(=O)OCC2(CC1O)C4(C)C31CO1 (stereo not drawn) the results were SRC1 inh 94*, NCOA3 inh 93* and NR5A2 inv ag 97*.
`CCCCn1c(O)c(C(CC)=NCc2cc(OC)cc(OC)c2)c(=O)[nH]c1=O` gave GalR3 antagonist -6, SRC1 inh -3, NCOA3 inh 1, NR2F2 inh 13, NR5A2 inv ag 6 and SRC2 inh -2.
O=c1[nH]c(=O)n(-c2ccccc2)c(O)c1/C=C1/C(c2ccccc2)=Nc2ccccc21 was read as GalR3 antagonist 3, SRC1 inh -29, NCOA3 inh 1, NR2F2 inh -19, NR5A2 inv ag -10 and SRC2 inh -4.
Screening CC(O)C1C=CC=CC(=O)OC2CC3OC4C5OC5(C)CCC4(COC(=O)C4OC4(C)C(O)CO1)C2(C)C31CO1 (stereo not drawn) returned GalR3 antagonist -4, SRC1 inh 95*, NCOA3 inh 94*, NR2F2 inh 91*, NR5A2 inv ag 99* and SRC2 inh 74*.
COc1ccccc1N1C(=O)NC(=O)C(CCc2ccncc2)(CCc2ccncc2)C1=O was read as GalR3 antagonist -6, SRC1 inh 1, NCOA3 inh 13, NR2F2 inh 1, NR5A2 inv ag 16 and SRC2 inh 2.
Screening N=c1c2c(n(Cc3ccc(Cl)cc3Cl)c3c1CCC3)CCCC2 returned SRC1 inh 49, NCOA3 inh 43 and NR5A2 inv ag 82*.
Screening COc1ccc(-c2ccc3c(c2)CN(C(=S)NCCc2ccccc2)Cc2cnnn2-3)cc1 returned GalR3 antagonist -5, SRC1 inh 11, NCOA3 inh 11, NR2F2 inh -4, NR5A2 inv ag 33 and SRC2 inh -1.
For CC(=O)NCCc1c[nH]c2ccccc12 the results were GalR3 antagonist -3, SRC1 inh -14, NCOA3 inh 0, NR2F2 inh -2, NR5A2 inv ag -1 and SRC2 inh -1.
`CCOP(=S)(OCC)SCC(=O)NC(C)(CC)C(=O)O` (stereo not drawn) gave GalR3 antagonist 1, SRC1 inh -3, NCOA3 inh 6, NR2F2 inh 2, NR5A2 inv ag -18 and SRC2 inh 14.
CC(C)[C@H]1C(=O)O[C@H](C(C)C)C(=O)N(C)[C@@H](C(C)C)C(=O)O[C@H](C(C)C)C(=O)N(C)[C@@H](C(C)C)C(=O)O[C@H](C(C)C)C(=O)N1C was read as SRC1 inh 37, NCOA3 inh 70* and NR5A2 inv ag -15.
